A selection: hits, their analogues and other compounds. The true share with any hit is near 11%.
HP1b binding inh = blocks HP1-beta chromodomain binding to methylated histone tails | P83916 | AlphaScreen HP1-beta / biotin-H3K9me3 peptide binding | Potency, µM (top dose mostly 114 µM), without a hit: at the highest dose activity change, negative = inhibition, usual class: inhibitors | 390,000 tested, 0.56% active; note: nearly all actives have a fitted effect of over 70% in size
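Compound inhibition of the preformed complex between 50 nM HP1-beta and 50 nM biotinylated H3K9me3 peptide was read by AlphaScreen. Buffer was PBS pH 7.4 with 0.01% Tween-20. Incubations ran 30 min at room temperature, with 10 ug/mL donor/acceptor beads.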
BAZ2B block = blocks human BAZ2B; Q9UIF8; AlphaScreen BAZ2B-H3K14Ac peptide displacement; Potency, µM (doses to about 114 µM), for the others: at the highest dose activity change, negative = inhibition, most hits filed as inhibitors; 360,000 tested, 4.4% active; note: % is set by controls: 0 for no effect and ±100 for the full control effect; nearly all actives have a fitted effect of over 60% in size
Target sequence (Q9UIF8 whole entry, looked up): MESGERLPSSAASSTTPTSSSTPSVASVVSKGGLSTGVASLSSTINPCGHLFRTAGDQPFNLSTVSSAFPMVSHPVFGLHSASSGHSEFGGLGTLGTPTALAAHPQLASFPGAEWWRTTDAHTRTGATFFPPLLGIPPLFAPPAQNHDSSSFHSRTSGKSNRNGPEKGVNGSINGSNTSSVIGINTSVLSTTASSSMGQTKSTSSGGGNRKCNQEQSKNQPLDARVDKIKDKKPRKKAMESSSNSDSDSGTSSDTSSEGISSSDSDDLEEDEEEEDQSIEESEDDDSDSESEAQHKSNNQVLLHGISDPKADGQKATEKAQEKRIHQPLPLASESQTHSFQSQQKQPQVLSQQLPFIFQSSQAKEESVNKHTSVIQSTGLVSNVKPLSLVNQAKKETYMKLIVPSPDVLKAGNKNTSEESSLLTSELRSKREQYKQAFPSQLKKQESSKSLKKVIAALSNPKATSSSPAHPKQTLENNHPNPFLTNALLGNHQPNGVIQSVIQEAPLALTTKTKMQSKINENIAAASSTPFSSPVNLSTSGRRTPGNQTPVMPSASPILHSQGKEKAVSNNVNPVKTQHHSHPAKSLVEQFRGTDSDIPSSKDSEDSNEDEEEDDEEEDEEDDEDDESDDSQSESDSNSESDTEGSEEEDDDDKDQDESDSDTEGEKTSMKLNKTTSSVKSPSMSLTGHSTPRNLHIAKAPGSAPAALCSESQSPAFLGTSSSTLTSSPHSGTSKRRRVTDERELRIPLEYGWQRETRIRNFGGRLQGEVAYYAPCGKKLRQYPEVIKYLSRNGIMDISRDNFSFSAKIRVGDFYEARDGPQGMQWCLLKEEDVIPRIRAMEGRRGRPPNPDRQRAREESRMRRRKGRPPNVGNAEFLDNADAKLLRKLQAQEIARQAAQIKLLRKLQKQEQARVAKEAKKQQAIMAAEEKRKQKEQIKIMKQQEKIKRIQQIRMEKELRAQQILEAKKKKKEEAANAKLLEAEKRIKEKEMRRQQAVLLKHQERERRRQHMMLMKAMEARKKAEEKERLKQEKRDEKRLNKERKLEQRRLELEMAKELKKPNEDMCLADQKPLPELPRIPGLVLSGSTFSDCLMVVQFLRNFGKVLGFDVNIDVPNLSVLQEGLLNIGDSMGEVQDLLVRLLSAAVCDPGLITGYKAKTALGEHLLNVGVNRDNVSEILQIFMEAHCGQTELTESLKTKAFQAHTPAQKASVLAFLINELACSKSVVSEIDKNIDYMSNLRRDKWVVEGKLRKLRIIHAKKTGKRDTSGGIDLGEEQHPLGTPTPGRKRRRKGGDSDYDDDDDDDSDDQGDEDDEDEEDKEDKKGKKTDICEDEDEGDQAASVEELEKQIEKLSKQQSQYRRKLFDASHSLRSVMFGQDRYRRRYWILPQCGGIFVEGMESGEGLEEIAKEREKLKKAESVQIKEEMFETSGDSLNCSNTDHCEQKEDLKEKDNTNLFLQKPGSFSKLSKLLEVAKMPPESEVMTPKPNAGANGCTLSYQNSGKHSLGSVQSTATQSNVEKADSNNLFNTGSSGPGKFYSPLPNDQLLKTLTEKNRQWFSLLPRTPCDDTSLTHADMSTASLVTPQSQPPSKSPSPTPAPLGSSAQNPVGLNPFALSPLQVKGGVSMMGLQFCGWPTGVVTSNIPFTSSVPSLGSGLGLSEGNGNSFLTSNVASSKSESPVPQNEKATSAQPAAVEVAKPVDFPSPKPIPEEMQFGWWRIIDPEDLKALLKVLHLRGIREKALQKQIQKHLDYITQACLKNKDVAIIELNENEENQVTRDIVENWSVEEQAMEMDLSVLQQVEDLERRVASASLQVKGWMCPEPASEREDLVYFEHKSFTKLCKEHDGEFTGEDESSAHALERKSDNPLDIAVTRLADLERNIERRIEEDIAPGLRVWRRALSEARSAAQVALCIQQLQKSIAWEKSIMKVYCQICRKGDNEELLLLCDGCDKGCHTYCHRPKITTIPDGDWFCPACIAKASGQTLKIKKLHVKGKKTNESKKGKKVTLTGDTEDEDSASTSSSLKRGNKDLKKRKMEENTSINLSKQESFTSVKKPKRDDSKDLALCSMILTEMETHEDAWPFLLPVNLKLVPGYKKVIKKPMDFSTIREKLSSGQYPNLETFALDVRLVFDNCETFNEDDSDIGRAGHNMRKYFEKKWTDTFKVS
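In this displacement format the biotinylated H3(5-23) peptide acetylated at Lys14 serves as ligand at 50 nM, with BAZ2B at 50 nM in PBS pH 7.4 containing 0.01% Tween-20. Donor and acceptor beads are 10 ug/mL final.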
JMJD2A Tudor = blocks the human JMJD2A Tudor domain; O75164; AlphaScreen JMJD2A-Tudor / H3K4me3 peptide binding; Potency, µM (highest dose often 114 µM), for inactives: at the highest dose activity change, negative = inhibition, usual class: inhibitors; 390,000 tested, 4.4% active; AID 504339; note: % is set by controls: 0 for no effect and ±100 for the full control effect; nearly all actives have a fitted effect of over 50% in size
VDR inhibitor = blocks the human vitamin D receptor. VDR-SRC2-3 peptide fluorescence polarization, 2 h. Potency, µM, inactives show max response, negative = inhibition, actives largely listed as inhibitors. 400,000 tested, 0.93% active. AID 504847; note: % is set by controls: 0 for no effect and ±100 for the full control effect
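Reagent solutions, kept cold and dark, are dispensed first; compounds are then pinned in at 23 nl, plates briefly spun, and incubated 2 h at ambient temperature. Inhibition of VDR–SRC2-3 peptide binding is read by fluorescence polarization.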
G9a inh = inhibitors of human histone lysine methyltransferase G9a. Potency, µM (titrated, usually from 102 µM), inactives show at the top dose activity, negative = inhibition, most hits filed as inhibitors. G9a H3K9 monomethylation, AlphaScreen, 2 h. AID 504332. Q96KQ7. 350,000 tested, 8.8% active; note: % is set by controls: 0 for no effect and ±100 for the full control effect; nearly all actives have a fitted effect of over 75% in size
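Using a bead-based AlphaScreen, monomethylated H3K9 product from 2 h room-temperature reactions (G9a 20 nM, peptide 500 nM, SAM 20 uM) was detected with 0.5 ug/mL rabbit anti-H3K9me1 antibody.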
PLK1 PBD inh = PLK1 (human) polo-box domain binding inhibition. 360,000 tested, 2.8% active. Plk1 PBD binding of FITC phosphopeptide, fluorescence polarization. P53350. Potency, µM, without a hit: max response, negative = inhibition, actives largely listed as inhibitors; note: series mostly up to about 57 µM; % is set by controls: 0 for no effect and ±100 for the full control effect; nearly all actives have a fitted effect of over 65% in size
The depositor's hits bear a star; ? = inconclusive; . = no result given; [ ] = another dose, or the depositor's remark. Calls come from the whole dose curve; as a rule, active = well fitted curve in the direction sought with a large enough effect; inconclusive = small, poorly fitted or top-dose-only effect, or another doubt; inactive = no such curve, though single readings can be large; an effect the other way counts as inactive or inconclusive. Potency is the fitted concentration of half-maximal effect.

SMILES	HP1b binding inh	BAZ2B block	JMJD2A Tudor	VDR inhibitor	G9a inh	PLK1 PBD inh
O=C(NCc1ccccc1)c1cc(C2COCCN2S(=O)(=O)c2cccs2)on1 (stereo unspecified)	.	.	.	.	.	-10%
CCOc1ccc(CCNC(=O)c2ccc3ccccc3n2)cc1OCC	27%	-11%	-8%	-2%	.	0%
CCCN(CCC)CC(O)COc1ccc2c(c1)OCO2 (stereo unspecified)	11%	-18%	10%	15%	?	-1%
Cc1ccc(SCC(=O)N2CCCC2)cc1	12%	23%	3%	-15%	29%	-5%
N/C(Cc1cccc2ccccc12)=N\OC(=O)c1ccc2c(c1)OCO2	-21%	-8%	?	?	-32%	24µM*
COc1ccc(C(=O)Nc2ccc(-c3nnn(CC(=O)N4CCN(C(=O)c5ccco5)CC4)n3)cc2)cc1	16%	79µM*	-21%	-5%	50µM*	-5%
Cn1c(CNc2ccccc2)nc2ccccc21	38%	-10%	-17%	0%	-26%	-8%
Cc1cccc(C2NC(=O)c3c(sc4c3CCN(C)C4)N2)c1O (stereo unspecified)	6%	-14%	-22%	-9%	?	.
O=c1c2ccccc2sn1-c1ccc(S(=O)(=O)N2CCCCC2)cc1	?	.	8.9µM*	-6%	.	1.3µM*
Cc1ccc(S(=O)(=O)N2CCN(c3cccc(C)c3)CC2)cc1	34%	-7%	-6%	4%	10%	4%
CSc1nsc(SCC(=O)Nc2ccccc2C(N)=O)n1	13%	-3%	-6%	-10%	79µM*	-16%
CCOC(=S)SCC(=O)Nc1ncc(C)s1	23%	-3%	-7%	-9%	.	0%
CCOC(=O)C(Cc1ccccc1)NC(=O)CCc1nnc2ccc(N3CCCC3)nn12 (stereo unspecified)	12%	-13%	?	-17%	1%	24µM*
O=C(Cn1ncc(Cl)c(Cl)c1=O)N1CCN(Cc2ccccc2)CC1	35%	-14%	-4%	-17%	56µM*	-20%
O=C1CC(NS(=O)(=O)c2ccc3ccccc3c2)CN1c1ccccc1 (stereo unspecified)	15%	1%	-16%	11%	-5%	-7%
Cc1ccc2ccc3c(c2n1)NS(=O)(=O)c1ccc(C(F)(F)F)cc1-3	17%	.	-24%	-20%	.	.
COc1ccccc1-c1nnc(SCC(=O)Nc2oc(C)c3c(C)n[nH]c(=O)c23)n1C	41%	-2%	-3%	-3%	5µM*	-13%
COc1ccc(/C(C)=N/Nc2ccc(F)cc2F)c(O)c1	26%	-16%	-14%	-6%	2.5µM*	-7%
Cc1ccc(-c2csc(/C(C#N)=C(\O)CCl)n2)cc1	-2%	-29%	?	-1%	35µM*	?
N#Cc1ccccc1Sc1ccccc1C(=O)NCC(c1ccco1)N1CCCC1 (stereo unspecified)	?	50µM*	?	-10%	2.8µM*	-10%
COc1ccccc1/C=C/C=N/Nc1cccc(C(=O)O)c1	-22%	-33%	?	-16%	-4%	-29%
O=C(CSc1nc(SCC(=O)NCc2ccccc2)n(-c2ccccc2)n1)NCc1ccccc1	28%	3%	-13%	-1%	25µM*	-10%
FC(F)(F)c1cccc(N2CCN(CC3CC4C=CC3C4)CC2)c1 (stereo unspecified)	25%	?	-28%	1%	?	-26%
CSc1cccc(NC(=O)CN(C)S(=O)(=O)c2ccc3c(c2)n(C)c(=O)c(=O)n3C)c1	34%	-19%	-15%	4%	1µM*	.
Cc1ccc(-c2cc(C(F)F)n3ncc(C(=O)Nc4cn(C)nc4C)c3n2)cc1	38%	-11%	6%	3%	-10%[12.7 µM]	2%
O=C1C=C(NCc2ccc(Cl)cc2)CC(c2ccco2)C1 (stereo unspecified)	?	50µM*	?	2%	0%[59 µM]	-9%
COc1ccc(Cn2c(=O)c3cccnc3n(CC(=O)Nc3ccc(C)c(F)c3)c2=O)cc1	17%	-2%	-6%	-2%	-12%[59 µM]	.

Source: PubChem (National Center for Advancing Translational Sciences (NCATS))
